The structures appear in SMILES notation. Where “and” joins values, the source holds several entries; their conditions need not be identical. Equal entries are not always repeated. Results filed as inconclusive are left out. Some structures have more than one record in an assay (separate samples or runs), and their calls can disagree. Calls of active or inactive are those of the source. Rule for the calls: active = hit-call score of the fitted dose curve at least 0.9, where 1 is the maximum; inconclusive = response in the unintended direction; inactive = score below 0.9.

Chain of frog Thyroid hormone Receptor alpha (TRa), thra-a (gene 397942) (P15204 whole entry, looked up): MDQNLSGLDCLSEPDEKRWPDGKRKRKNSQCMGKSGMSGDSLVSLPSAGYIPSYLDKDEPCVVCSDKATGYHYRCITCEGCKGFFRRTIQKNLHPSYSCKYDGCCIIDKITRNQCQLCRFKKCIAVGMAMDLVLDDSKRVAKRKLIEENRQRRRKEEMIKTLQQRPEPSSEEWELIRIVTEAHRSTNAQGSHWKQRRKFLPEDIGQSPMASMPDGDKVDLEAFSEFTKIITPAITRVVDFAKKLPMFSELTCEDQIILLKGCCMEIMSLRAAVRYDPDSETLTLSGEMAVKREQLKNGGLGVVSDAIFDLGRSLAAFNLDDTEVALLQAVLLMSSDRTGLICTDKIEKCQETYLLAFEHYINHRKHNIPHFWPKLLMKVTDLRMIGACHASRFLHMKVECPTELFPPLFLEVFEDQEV

Test system in the first assay: not listed separately
Kind of assay: ATG_XTT_Cytotoxicity_XSP2: Cytotoxicity Assessment in the Attagene TRANS-FACTORIAL Multi-Species (XSP2) HepG2 Assay (AID 2283837). The gist of the method:
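HepG2 cells, transiently transfected with multiple reporter constructs, exposed to chemical for 24 h. Cell number assessed with XTT fluorescence read-out; loss of signal fitted relative to DMSO.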
As for `CCC(=O)Nc1ccc(Cl)c(Cl)c1`, the result was inactive.

For the compound `Nc1c(Cl)cc([N+](=O)[O-])cc1Cl`, the compound was classed as inactive.

Turning to `CCOP(=O)(NC(C)C)Oc1ccc(SC)c(C)c1` (stereo not drawn), the compound was classed as inactive.

Regarding `COc1ccc(C(=CC(=O)N2CCOCC2)c2ccc(Cl)cc2)cc1OC`, the result was inactive.

In a further assay the target is human Thyroid hormone Receptor alpha (TRa), THRA (gene 7067) (UniProt P10827). Kind of assay: ATG_hTRa_XSP2: Attagene TRANS-FACTORIAL Multi-Species (XSP2) HepG2 Assay for human Thyroid hormone Receptor alpha (TRa) (AID 2283838). The protocol: (§1) ATG_XSP2_multi-species_TRANS is a cell-based, multiplexed assay created by modifying the existing Attagene TRANS-FACTORIAL system to include a panel of nuclear receptors from some or all the following species: human (Homo sapiens), mouse (Mus musculus), frog (Xenopus laevis), zebrafish (Danio rerio), chicken (Gallus gallus), and turtle (Chrysemys picta). The ECOTOX-FACTORIAL format uses HepG2, a human liver cell line, with measurements taken at 24 hours after chemical dosing in a 24-well plate. Xsp2 included 3 nM 6-alpha-fluorotestosterone and 1.5 nM norgestrel to stimulate the androgen receptor.ATG_hTRa_XSP2 is one of 29 assay components measured or calculated from the ATG_XSP2_multi-species_TRANS assay. It is designed to make measurements of mRNA induction, a form of inducible reporter, as detected with fluorescence intensity signals by Reverse transcription polymerase chain reaction (RT-PCR) and Capillary electrophoresis technology.The assay endpoint ATG_hTRa_XSP2 was analyzed in the positive analysis fitting direction relative to DMSO as the negative control and baseline of activity. Using a type of inducible reporter, measures of mRNA for gain-of-signal activity can be used to understand the reporter gene at the transcription factor-level as they relate to the gene TR. Furthermore, this assay endpoint can be referred to as a primary readout, because this assay has produced multiple assay endpoints where this one serves a reporter gene function. To generalize the intended target to other relatable targets, this assay endpoint is annotated to the nuclear receptor intended target family, where the subfamily is non-steroidal.
Chain of human Thyroid hormone Receptor alpha (TRa), THRA (gene 7067) (P10827 whole entry, looked up): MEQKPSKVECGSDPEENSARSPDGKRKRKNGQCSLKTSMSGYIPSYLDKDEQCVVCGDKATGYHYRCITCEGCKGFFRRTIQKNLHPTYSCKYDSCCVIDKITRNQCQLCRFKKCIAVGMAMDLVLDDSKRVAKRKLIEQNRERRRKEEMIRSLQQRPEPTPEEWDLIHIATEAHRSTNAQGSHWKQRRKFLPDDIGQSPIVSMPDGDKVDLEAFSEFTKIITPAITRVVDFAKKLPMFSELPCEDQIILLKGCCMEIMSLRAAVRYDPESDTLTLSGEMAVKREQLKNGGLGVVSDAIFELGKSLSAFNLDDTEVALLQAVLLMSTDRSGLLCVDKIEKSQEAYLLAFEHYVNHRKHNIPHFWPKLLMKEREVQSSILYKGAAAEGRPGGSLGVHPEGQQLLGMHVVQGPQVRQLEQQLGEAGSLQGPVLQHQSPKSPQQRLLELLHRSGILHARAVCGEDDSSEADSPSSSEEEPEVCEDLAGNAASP
(§2) Human liver HepG2 cells are transiently transfected with multiple reporter transcription units (MRTUs) in 6-well plates using FuGene 6 reagent (Roche; 3 ml FuGene/1 mg DNA). The MRTU constructs are regulated by a cis-regulating element (promoter). […] A major difference between the CIS and TRANS system is that in CIS activities of endogenous TFs are measured, whereas the TRANS assay evaluates changes in activities of exogenous, chimeric NR-Gal4 proteins. […] At the end of 24 hour incubation, total RNA was isolated using TriZol reagent (Invitrogen). The isolated RNA is then reverse-transcribed using oligo(dT) primer and Mo-MLV reverse transcriptase (Invitrogen) with DNAse I (Ambion) treatment for 30 min. The one-tenth of the produced cDNA was amplified by PCR using Taq DNA polymerase (Invitrogen) and two reporter sequence-specific primers. The PCR products were fluorescently labeled by primer extension with 6-arboxyfluorescein (6-FAM) 5'-labeled reporter sequence-specific primer (2 min at 95 C, 20 s at 68 C and 10 min at 72 C) and these products were digested with 5U of HpaI (New England Biolabs) for 2h at 37 C. The fragments were purified using Qiaquick PCR columns (Qiagen), analyzed on an ABI 3130xL genetic analyzer (Applied Biosystems) with peak positions identified by using a set of X-rhodamine (ROX)-labeled MapMarker1000 molecular weight standards (BioVentures). The raw capillary electrophoresis data was processed using Attagraph software (Attagene).
The term AC50 denotes the concentration giving half of the maximal activity seen. Regarding `CCC(=O)Nc1ccc(Cl)c(Cl)c1`, the AC50 is 165 µM (active) and the outcome was inactive.

In the case of `Nc1c(Cl)cc([N+](=O)[O-])cc1Cl`, the AC50 is 43.6 µM (active) and 22.8 µM (active).

As for `CCC(CC)Nc1c([N+](=O)[O-])cc(C)c(C)c1[N+](=O)[O-]`, the result was inactive.

On to `C#CCC1=C(C)C(OC(=O)C2C(C=C(C)C)C2(C)C)CC1=O` (stereo not drawn), for which the outcome was inactive.

Take `CCOP(=S)(OCC)Oc1ccc2c(C)c(Cl)c(=O)oc2c1`: the outcome was inactive.

Turning to `COc1ccc(C(=CC(=O)N2CCOCC2)c2ccc(Cl)cc2)cc1OC`, the compound was called inactive.

On to `C#CC(C)(C)NC(=O)c1cc(Cl)cc(Cl)c1`, for which the compound was classed as inactive.

In another assay the target is frog Thyroid hormone Receptor alpha (TRa), thra-a (gene 397942) (UniProt P15204). Briefly: ATG_frTRa_XSP2: Attagene TRANS-FACTORIAL Multi-Species (XSP2) HepG2 Assay for frog Thyroid hormone Receptor alpha (TRa) (AID 2283839).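 For AC50: AC50 reflects induction of frog TRa-driven reporter mRNA above DMSO baseline.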 The protocol:
as §1, with “receptor.ATG_frTRa_XSP2” for “receptor.ATG_hTRa_XSP2”, “ATG_frTRa_XSP2” for “ATG_hTRa_XSP2”
as §2
As for `CCC(=O)Nc1ccc(Cl)c(Cl)c1`, the outcome was inactive.

For `Nc1c(Cl)cc([N+](=O)[O-])cc1Cl`, the AC50 was 27.1 µM (active).

Turning to `CCc1cccc(C)c1N(C(=O)CCl)C(C)COC` (stereo not drawn), the result was inactive.

As to `CCOP(=O)(NC(C)C)Oc1ccc(SC)c(C)c1` (stereo not drawn), the compound was called inactive.

Take `CCC(CC)Nc1c([N+](=O)[O-])cc(C)c(C)c1[N+](=O)[O-]`: the compound was called inactive.

As for `C#CCC1=C(C)C(OC(=O)C2C(C=C(C)C)C2(C)C)CC1=O` (stereo not drawn), the outcome was inactive.

Take `CCOP(=S)(OCC)Oc1ccc2c(C)c(Cl)c(=O)oc2c1`: the compound was classed as inactive.

For `COc1ccc(C(=CC(=O)N2CCOCC2)c2ccc(Cl)cc2)cc1OC`, the compound was called inactive.

Consider `C#CC(C)(C)NC(=O)c1cc(Cl)cc(Cl)c1`, for which the AC50 was 26.8 µM (active).

The target of a further assay is human Thyroid hormone Receptor beta (TRb), THRB (gene 7068) (UniProt P10828). Kind of assay: ATG_hTRb_XSP2: Attagene TRANS-FACTORIAL Multi-Species (XSP2) HepG2 Assay for human Thyroid hormone Receptor beta (TRb) (AID 2283840).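 Note: actives raise reporter mRNA so potency reflects agonist-like gain of signal.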 A digest of the protocol: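 Gain-of-signal reporter transcription, referenced to DMSO, was measured in transiently transfected HepG2 after 24 h exposure; labeled RT-PCR products were resolved by capillary electrophoresis. Assay medium included 3 nM 6-alpha-fluorotestosterone and 1.5 nM norgestrel.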
Chain of human Thyroid hormone Receptor beta (TRb), THRB (gene 7068) (P10828 whole entry, looked up): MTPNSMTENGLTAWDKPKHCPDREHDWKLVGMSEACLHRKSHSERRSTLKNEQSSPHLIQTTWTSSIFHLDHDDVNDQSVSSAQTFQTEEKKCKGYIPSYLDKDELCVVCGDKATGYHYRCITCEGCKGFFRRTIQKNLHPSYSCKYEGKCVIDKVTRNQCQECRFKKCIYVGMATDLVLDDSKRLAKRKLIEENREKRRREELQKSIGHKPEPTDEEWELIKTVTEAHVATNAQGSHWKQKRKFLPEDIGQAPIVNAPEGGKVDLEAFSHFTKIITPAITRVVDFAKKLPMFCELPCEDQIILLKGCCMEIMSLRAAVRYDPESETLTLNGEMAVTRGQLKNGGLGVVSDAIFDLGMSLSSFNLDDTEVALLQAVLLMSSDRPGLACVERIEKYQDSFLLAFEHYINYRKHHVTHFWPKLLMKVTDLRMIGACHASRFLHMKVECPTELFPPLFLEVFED
Regarding `CCC(=O)Nc1ccc(Cl)c(Cl)c1`, the outcome was inactive.

Turning to `Nc1c(Cl)cc([N+](=O)[O-])cc1Cl`, the AC50 is 27.6 µM (active) and 82.2 µM (active).

With `CCC(CC)Nc1c([N+](=O)[O-])cc(C)c(C)c1[N+](=O)[O-]`, the outcome was inactive.

As to `C#CCC1=C(C)C(OC(=O)C2C(C=C(C)C)C2(C)C)CC1=O` (stereo not drawn), the compound was called inactive.

Regarding `CCOP(=S)(OCC)Oc1ccc2c(C)c(Cl)c(=O)oc2c1`, the call was inactive.

Regarding `COc1ccc(C(=CC(=O)N2CCOCC2)c2ccc(Cl)cc2)cc1OC`, the call was inactive.

With `C#CC(C)(C)NC(=O)c1cc(Cl)cc(Cl)c1`, the compound was classed as inactive.

Source of the values: PubChem BioAssay (EPA / NIEHS).
